Hits are enriched below; roughly 1.3% of the tested compounds scored in any of these assays.
PREPL inh = inhibitors of human prolyl oligopeptidase-like enzyme PREPL; recombinant PREPL, fluorescence polarization activity-based probe; 320,000 compounds, 0.68% hits; AID 2751; Q4J6C6; inhibition, % at 5.96 µM; in the data active = inhibition above about 43%
Target sequence (Q4J6C6 whole entry, looked up): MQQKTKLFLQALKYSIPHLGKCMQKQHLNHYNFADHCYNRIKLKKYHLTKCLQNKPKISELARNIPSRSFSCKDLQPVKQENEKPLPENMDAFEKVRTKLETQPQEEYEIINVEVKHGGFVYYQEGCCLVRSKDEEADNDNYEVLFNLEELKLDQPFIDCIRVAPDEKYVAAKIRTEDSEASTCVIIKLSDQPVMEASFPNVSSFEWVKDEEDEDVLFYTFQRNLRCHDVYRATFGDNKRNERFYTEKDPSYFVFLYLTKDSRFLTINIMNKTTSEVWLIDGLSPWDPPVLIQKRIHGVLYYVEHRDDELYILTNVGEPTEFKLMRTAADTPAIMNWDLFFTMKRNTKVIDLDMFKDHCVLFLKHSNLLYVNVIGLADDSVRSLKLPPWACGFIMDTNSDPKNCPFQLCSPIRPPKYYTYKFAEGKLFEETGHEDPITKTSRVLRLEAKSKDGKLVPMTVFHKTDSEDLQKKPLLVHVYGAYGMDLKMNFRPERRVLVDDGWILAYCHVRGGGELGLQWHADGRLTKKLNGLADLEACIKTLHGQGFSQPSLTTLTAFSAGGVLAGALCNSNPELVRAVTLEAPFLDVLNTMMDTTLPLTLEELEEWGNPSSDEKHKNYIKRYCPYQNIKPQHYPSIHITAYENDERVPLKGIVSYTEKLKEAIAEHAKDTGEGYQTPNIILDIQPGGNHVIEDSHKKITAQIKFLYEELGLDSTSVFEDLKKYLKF
beta cell repl = inducers of beta-cell replication in MIN6 cells. MIN6 cells proliferation, ATPlite luminescence, 48 h; cells starved in 0.2% serum; 100% = growth in 10% serum. proliferation, % at 10 µM. 330,000 compounds, 0.29% hits;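 active = compounds whose signal lies at least 3.5 SD above the mean of all wells on their plate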
UBC13 polyUb = inhibitors of human UBC13 polyubiquitin chain formation; P61088; TR-FRET; inhibition, % at 20 µM; AID 485273; 330,000 compounds, 0.47% hits; in the data active = inhibition above about 45%, passing the limit was not always enough; inconclusive = no clear call, values can overlap the other calls
DNA FID counter = fluorescent intercalator displacement, NS3 helicase counter-screen; DNA fluorescent intercalator displacement, fluorescence; 290,000 compounds, 0.17% hits; inhibition, % at 7.9 µM; in the data active = inhibition above about 37%;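 also: higher means more ethidium bromide displaced from hairpin DNA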
RAD52 anneal inh = inhibitors of human RAD52 DNA annealing. 360,000 compounds, 0.46% hits. recombinant RAD52 DNA annealing, FRET fluorescence. inhibition, % at 18.7 µM. P43351;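 active = every replicate showing at least 50% inhibition; inconclusive = mean inhibition at least 50% but not in every replicate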
RAD54 inh = blocks human RAD54 Holliday junction branch migration; inhibition, % at 10.4 µM; AID 602329; Q92698; FAM/BHQ fluorescence; 360,000 compounds, 0.14% hits;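 active = mean normalized replicate activity at least 40 and at least half of replicates scoring 40 or more; inconclusive = only one of the two criteria met; inactive = mean below 40 and under half of replicates reaching 40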;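 also: inhibitors cause a drop in the FAM fluorescence signal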
Rad54 DNA ctr = DNA binding artifact in Rad54 counter-screen; shares compounds with RAD54 inh; Acridine orange-DNA displacement, fluorescence polarization, 20 min; AC50, µM (highest dose often 35 µM); 460 compounds, 8% hits; AID 651673;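 active = signal drop giving an AC50 within twice the top valid tested concentration of each sample, actives reach about 35 µM in these data; inactive = activity opposite to expected, plus the rest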;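 also: polarization loss reports compound binding to salmon sperm DNA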
Hits are given with their value; - = inactive; ? = inconclusive; . = no result given.

SMILES	PREPL inh	beta cell repl	UBC13 polyUb	DNA FID counter	RAD52 anneal inh	RAD54 inh	Rad54 DNA ctr
CN1CCN(c2nc(-c3ccncc3)nc3ccccc23)CC1	-	-	-	-	.	87	-
Cc1ccc2nc3c(c(N)c2c1)CCN3c1ccccc1	-	-	?	-	.	53	-
CCCNc1nc2nc3ccccn3c(=O)c2cc1C(=O)NCCN1CCOCC1	-	-	-	40	-	?	-
COc1ccc(NC(=O)Nc2ccc3c(c2)[C@@H]2C[C@H](CC(=O)N4CCc5ccccc5C4)O[C@H](CO)[C@@H]2O3)cc1	.	.	.	.	-	-	.
CN1CCN(c2nc(-c3cccs3)nc3ccccc23)CC1	-	-	-	-	-	71	-
Nc1c(C(=O)NCCN2CCOCC2)c2nc3ccccc3nc2n1-c1ccc2c(c1)OCO2	-	-	-	-	.	?	-
CN1CCc2[nH]c3ccc(C(=O)NN)cc3c2C1	-	-	-	-	.	67	-
COc1cc2sc3cc(NCc4ccc(C)o4)ccc3c(=O)c2cc1OC	-	-	-	.	-	-	.
Clc1ccc2[nH]c3c(NCCCN4CCOCC4)ncnc3c2c1	-	-	-	38	.	?	-
COc1ccccc1OCCCN1CCC(C(O)(c2ccccc2)c2ccccc2)CC1	.	.	.	.	-	.	.
COc1ccc2c3c(n(C)c2c1)[C@@H](CO)NCC31CCN(Cc2cc(F)ccc2F)CC1	.	.	.	.	-	.	.
COc1ccc(Nc2nc(N3CCCCC3)nc3ccccc23)c(OC)c1	-	-	-	-	.	55	-
COc1ccccc1Nc1c2ccccc2nc2ccccc12	-	-	-	-	-	59	-
Nc1c(C(=O)NCCN2CCOCC2)c2nc3ccccc3nc2n1-c1ccccc1	-	-	-	-	.	52	-
C[C@@H]1CCCCO[C@H](CN(C)C(=O)CCC(F)(F)F)[C@@H](C)CN([C@@H](C)CO)C(=O)c2cc(NC(=O)CCCCCC(=O)Nc3ccccc3N)ccc2O1	.	.	.	.	.	-	.
O=C(c1cccc(F)c1)N1CCCCN2[C@H](CO)[C@@H](c3ccc(-c4ccc(F)cc4)cc3)[C@H]2C1	.	.	.	.	-	-	.
Nc1ccc(Sc2cnn(-c3ccccc3)c(=O)c2Cl)cc1	-	-	-	-	.	-	.
O=C(CN1CCN(c2ccc(F)cc2)CC1)N1CCC(Cc2ccccc2)CC1	-	-	-	-	-	-	.
O=c1[nH]c(/C=C/c2cccc([N+](=O)[O-])c2)c([N+](=O)[O-])c(=O)[nH]1	-	-	-	-	-	-	.
CC(C)(C)[S@](=O)N1Cc2cc(C(=O)O)nc(-c3cccc(-c4cccc(F)c4)c3)c2[C@@H]1CCO	.	.	.	.	-	.	.
COc1cc2sc3cc(NCC[C@@H]4CCCN4C)ccc3c(=O)c2cc1OC	-	-	-	.	-	76	-
Cn1cnc(S(=O)(=O)N[C@H]2CC[C@@H](CC(=O)NCC3CC3)O[C@@H]2CO)c1	.	.	.	.	-	.	.
COc1ccc(CCn2c(=N)c(C(=O)NCCN3CCOCC3)cc3c(=O)n4cccc(C)c4nc32)cc1OC	-	-	-	56	-	77	-
C[C@@H]1CN([C@@H](C)CO)C(=O)c2cc(N(C)C)ccc2O[C@@H]1CN(C)Cc1ccc(C(=O)O)cc1	.	.	.	.	-	-	.
COc1ccc2c(c1)c1ncn(CCN3CCCC3)c(=O)c1n2C	-	-	-	-	.	59	-
SMILES	PREPL inh	beta cell repl	UBC13 polyUb	DNA FID counter	RAD52 anneal inh	RAD54 inh	Rad54 DNA ctr
CO[C@@H]1CN(C)C(=O)c2cc(NC(=O)NC3CCCCC3)ccc2OC[C@H](C)N(C(C)=O)C[C@@H]1C	.	.	.	.	-	-	.
Cc1ccc(C)c(OCCCCN2CCCCC2)c1	-	-	-	-	-	-	.
CCNC(=O)C[C@H]1C=C[C@@H](NS(=O)(=O)c2ccc(F)cc2)[C@H](CO)O1	.	.	.	.	-	-	.
C#CCOCCOCCOCCNc1nc(N2CCOCC2)nc(N2CCN(C(=O)CCCCCCCCCCNC(=O)[C@@H]([C@H](C)O)n3cc(C)nn3)CC2)n1	-	-	-	.	-	-	.
COc1cccc(CNc2nc3cc(-c4ccccc4)sc3c(=O)n2C)c1	.	.	.	.	-	-	.
Cc1ccc(S(=O)(=O)N2CCOCC2)c(C)c1NS(C)(=O)=O	-	-	-	-	.	?	-
C#CCOCCOCCOCCNc1nc(N2CCN(C(=O)[C@H]([C@@H](C)CC)n3cc(CCCCN)nn3)CC2)nc(N2CCN(C(=O)[C@H](C)n3cc(CCCN=C(N)N)nn3)CC2)n1	-	-	-	.	-	-	.
Cc1nc(NC(=O)c2ccc(Cl)cc2)nc2cc3c(cc12)OCO3	-	-	-	-	.	-	.
C[C@H](NC(=O)[C@@H]1[C@@H](CO)[C@@H]2Cn3c(ccc(C4=CCCCC4)c3=O)[C@H]1N2)c1ccccc1	.	.	.	.	-	-	.
OCCN1CCN(c2ncnc3c2sc2nc(N4CCOCC4)c4c(c23)CCC4)CC1	-	-	-	-	-	53	-
CCOC(=O)Nc1c2ccccc2nc2ccccc12	-	-	-	-	-	57	-
CC(=O)c1c(N)c(C#N)c(C)n1-c1ccc(Br)cc1	-	-	-	-	.	-	.
COC(=O)c1ccc(OCCOCCOc2cccc3ccc(C)nc23)cc1	-	-	-	-	-	.	.
Cc1ccnc(SCC(=O)Nc2sc3c(c2C#N)CCC(C(C)(C)C)C3)n1 (stereo not given)	-	-	-	-	.	?	-
CCCN(CCC)c1nc(-c2ccccn2)nc2ccccc12	.	-	-	-	-	90	-
Cn1nc(-c2ccccc2)cc1NS(=O)(=O)c1ccc(C#N)cc1	-	-	-	-	-	?	-
CN(C)C(CNC(=O)CCCN1C(=O)c2cccc3cccc(c23)C1=O)c1ccccc1 (stereo not given)	-	-	-	-	-	57	-
CCC(=O)N(Cc1cc2cc(OC)ccc2[nH]c1=O)c1cc(C)ccc1C	-	-	-	-	.	?	-
Cc1ccc(-c2cc3nc(NCCc4ccncc4)n(C)c(=O)c3s2)cc1	.	.	.	.	-	-	.
CC(C)C(=O)Nc1ccc2c(c1)C(=O)N(C)[C@@H]1CC[C@H](CC(=O)O)O[C@@H]1CO2	.	.	.	.	-	-	.
CN(C)CCCNc1nc2cc(-c3ccc(C(=O)N4CCN(C)CC4)cc3)sc2c(=O)n1C	.	.	.	.	75	?	-
Cc1ccc(-n2[nH]c(C)c(C=Nc3ccc4[nH]c(=O)[nH]c4c3)c2=O)cc1	-	-	-	-	-	.	.
Cc1cc(N2CCN(C)CC2)nc2ccc(NC(=S)N3CCC4(CC3)OCCO4)cc12	-	-	-	-	-	-	.
C[C@@H]1CCCCO[C@H](CN(C)S(=O)(=O)c2ccc(Cl)cc2)[C@H](C)CN([C@@H](C)CO)C(=O)c2cc(NC(=O)CCC(F)(F)F)ccc2O1	.	.	.	.	-	-	.
NC1CCN(c2c(F)cc3c(=O)c(C(=O)O)cn(C4CC4)c3c2Cl)C1 (stereo not given)	-	-	-	-	-	?	-
CCCCN(C)C(=O)CCC(=O)Nc1ccc2nc(N3CCN(C)CC3)cc(C)c2c1	-	-	-	-	-	-	.
CCOC(=O)N1CCN(S(=O)(=O)c2ccc(C(=O)Nc3sc4c(c3C(=O)OC)CCN(C)C4)cc2)CC1	-	-	-	-	-	?	-
Cc1cc(C(=O)Nc2cccc3c2O[C@@H](CN(C)Cc2ccccc2)[C@H](C)CN([C@@H](C)CO)C3=O)n(C)n1	.	.	.	.	-	-	.
